# Assay results: the supplement of paper PMC6555819
# Legend:
# Assay in all cases: PBM binding z-score (relative to random genomic background probes); higher = stronger binding; sequences stand for … in GC…GCGATTGACAGCGTAGAATGAAGG
# [1] = system: FXR:RXRa (NR concentration 270 nM, RXRa partner concentration 90 nM)
# In short: (§1)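 For binding z-scores, the reference was random background probes on custom Agilent 4×180K protein-binding microarrays. These arrays were incubated 1 h with ligand-free nuclear receptor dimers in PBS pH 7.4, 2% milk, 0.02% Triton X-100, 1 mM DTT, 0.2 mg/mL BSA and 0.4 mg/ml salmon testes DNA. Fluorescence was scanned after antibody detection of each partner (one per run) and regression-normalized.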
# [2] = system: LXRa:RXRa (NR concentration 270 nM, RXRa partner concentration 90 nM)
# In short: as §1
# [3] = system: LXRa homodimer (NR concentration 270 nM)
# In short: as §1
# [4] = system: LXRb:RXRa (NR concentration 270 nM, RXRa partner concentration 90 nM)
# In short: as §1
# [5] = system: LXRb homodimer (NR concentration 270 nM)
# In short: as §1
# [6] = system: PPARa:RXRa (NR concentration 270 nM, RXRa partner concentration 90 nM)
# In short: as §1
# [7] = system: PPARg:RXRa (NR concentration 180 nM, RXRa partner concentration 90 nM)
# In short: as §1
# [8] = system: PPARg:RXRa 270nM:90nM, anti-RXR (NR concentration 270 nM, RXRa partner concentration 90 nM)
# In short: as §1
# [9] = system: PPARg:RXRa 30nM:10nM, anti-RXR (NR concentration 30 nM, RXRa partner concentration 10 nM)
# In short: as §1
# [10] = system: PPARg:RXRa 90nM:30nM, anti-RXR (NR concentration 90 nM, RXRa partner concentration 30 nM)
# In short: as §1
# [11] = system: PPARg:RXRa DBDmut IVT, anti-RXR (DBD mutation: RXRa K156A/R161A, NR concentration 270 nM, RXRa partner concentration 90 nM)
# In short: as §1
# [12] = system: PPARg:RXRa IVT, anti-PPARg (NR concentration 270 nM, RXRa partner concentration 90 nM)
# In short: as §1
# [13] = system: PPARg DBDmut:RXRa IVT, anti-PPARg (DBD mutation: PPARg1 K132A/R137A, NR concentration 270 nM, RXRa partner concentration 90 nM)
# In short: as §1
# [14] = system: PPARg DBDmut IVT, anti-PPARg (DBD mutation: PPARg1 K132A/R137A, NR concentration 270 nM)
# In short: as §1
# [15] = system: PPARg homodimer (NR concentration 180 nM)
# In short: as §1
# [16] = system: PXR:RXRa (NR concentration 270 nM, RXRa partner concentration 90 nM)
# In short: as §1
# [17] = system: PXR homodimer (NR concentration 270 nM)
# In short: as §1
# [18] = system: RARa:RXR (NR concentration 270 nM, RXRa partner concentration 90 nM)
# In short: as §1
# [19] = system: RARa homodimer (NR concentration 270 nM)
# In short: as §1
# [20] = system: RARb:RXRa (NR concentration 270 nM, RXRa partner concentration 90 nM)
# In short: as §1
Sequence,PBM binding z-score [1],PBM binding z-score [2],PBM binding z-score [3],PBM binding z-score [4],PBM binding z-score [5],PBM binding z-score [6],PBM binding z-score [7],PBM binding z-score [8],PBM binding z-score [9],PBM binding z-score [10],PBM binding z-score [11],PBM binding z-score [12],PBM binding z-score [13],PBM binding z-score [14],PBM binding z-score [15],PBM binding z-score [16],PBM binding z-score [17],PBM binding z-score [18],PBM binding z-score [19],PBM binding z-score [20]
ACTAGCAGGCCAAGTTTGTGTCACTCAAACAAAG,-0.566,-0.667,-0.358,-0.814,-0.886,-0.219,-0.46,-0.574,-0.538,-0.746,0.66,0.636,-0.284,-0.278,-0.972,-0.323,-0.685,-0.217,-0.826,0.471
ATCTCTGGGTAACCAAGTTCAGTGAATGCCGAAC,0.227,0.778,0.498,0.621,0.534,1.09,0.329,0.858,-0.0191,0.333,3.23,2.59,0.324,1.24,0.00227,2.4,1.35,0.719,-0.0126,1.24
CAAACTAGGTCAAGGTGAAAGTCGGTTTGTGCCA,3.92,2.88,0.394,1.93,0.139,5.18,8.7,7.35,6.13,7.28,8.58,8.62,2.55,1.53,1.47,1.65,0.138,2.19,0.4,4.2
CTACCAAGGTGAACTAGGTCGTTGATTACTATTC,1.2,1,0.238,1.61,-0.516,2.59,1.12,1.6,0.168,1.05,3.53,3.8,0.391,0.182,0.824,1.4,0.424,1.61,0.0789,1.97
CCTCGGAGGACAACAGGAGTTCAGAGCTGCCAGA,0.094,0.777,1.72,-0.123,-0.822,0.00336,0.0297,-0.913,-1.16,-1.11,-0.298,-1,-2.34,-1.22,0.513,1.92,1.78,0.366,0.371,1.67
CGTCCAAGTTCAACTAAGGTAACGTAAAGCACGC,4.27,3.59,1.01,2.17,0.515,3.15,1.14,1.5,0.189,0.966,0.15,1.1,0.262,0.451,1.83,4.44,2.78,2.38,0.942,3.63
GCTATTAGATGAAAGGGCAACCGAATGATTCTCG,-0.0836,0.345,0.21,0.469,-0.27,2.46,3.72,5.46,4.56,5.76,0.363,1.35,0.246,0.212,0.834,0.424,-0.122,0.795,0.15,1.94
GATACAGGGTCAAGTCCAGAGTACGCGTATTGAT,7.3,4.84,0.0543,4.3,0.511,5.77,5.91,5.85,2.51,4.33,3.07,4.1,1.84,0.844,4.21,4.36,0.54,5.16,1.38,4.64
CGACCTAGGTCATTGACAGGACAGTGAATAGTAA,5.8,4.01,0.717,2.75,0.226,4.18,3.67,3.24,0.782,2.01,3.78,3.8,0.789,0.214,2.3,1.99,-0.114,3.08,0.169,3.9
CCGAGTAGGTTATGGGCCATTCAGGCAACGGTGA,-0.39,0.176,-0.0661,-0.0151,-0.497,1.58,2.14,3.47,1.22,3.06,3.19,2.58,-0.937,-0.608,1.06,-0.326,-0.187,-0.0932,-0.148,0.816
CCTACTGGGCCATGCAGAGGTCATTGATCATATG,2.63,3.58,4.68,3.51,-0.363,3.84,2.51,3.33,1.11,2.41,3.41,4.39,0.533,0.384,2.69,5,1.62,4.75,0.229,3.05
CAAACTAGGTCAAGAGGTCCAAGTCCGCTTCCCG,3.7,2.26,0.265,1.6,0.102,4.52,7.57,6.68,4.65,6.56,8.55,8.32,1.57,0.903,1.86,1.58,0.285,2.21,0.1,4.02
CCGATTAGGTTATGGGGCATTCAGGCAACGGTGA,0.472,0.574,-0.0892,0.58,-0.609,1.58,2.14,3.35,1.63,2.83,2.29,2.29,-0.258,-1.33,1.18,0.0495,-0.245,0.615,0.0747,1.37
CAAACTAGATCAAAGGTCAAAGTCGAGCCAACCA,5.73,5.82,5.07,5.77,3.09,6.79,11.4,10.2,11.1,11.9,4.3,6.8,1.17,1.55,4.96,5.7,1.84,6.94,2.11,4.83
